{"source": "the supplement of paper PMC6555819", "assay_in_all_cases": "PBM binding z-score (relative to random genomic background probes); higher = stronger binding; sequences stand for … in GC…GCGATTGACAGCGTAGAATGAAGG", "key": {"[1]": {"tested_on": "RARb homodimer (NR concentration 270 nM)", "how_it_was_run": "(§1)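 Scanned fluorescence from custom Agilent 4×180K protein-binding microarrays was regression-normalized. Binding z-scores use random background probes as reference. Ligand-free nuclear receptor dimers were incubated on the arrays for 1 h and detected with antibodies against each partner (one per run).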"}, "[2]": {"tested_on": "RARg:RXRa (NR concentration 270 nM, RXRa partner concentration 90 nM)", "how_it_was_run": "as §1"}, "[3]": {"tested_on": "RARg homodimer (NR concentration 270 nM)", "how_it_was_run": "as §1"}, "[4]": {"tested_on": "RXRa DBDmut IVT, anti-RXR (DBD mutation: RXRa K156A/R161A, NR concentration 90 nM)", "how_it_was_run": "as §1"}, "[5]": {"tested_on": "RXRa homodimer (NR concentration 180 nM)", "how_it_was_run": "as §1"}, "[6]": {"tested_on": "THRa:RXRa (NR concentration 90 nM, RXRa partner concentration 90 nM)", "how_it_was_run": "as §1"}, "[7]": {"tested_on": "THRa homodimer (NR concentration 90 nM)", "how_it_was_run": "as §1"}, "[8]": {"tested_on": "VDR homodimer (NR concentration 270 nM)", "how_it_was_run": "as §1"}}, "data": [{"sequence": "ACAGAGAGGTGATGAAGGTAACTCAGGCTATCAT", "values": [{"measurement": "PBM binding z-score", "setting": "[1]", "result": 0.584}, {"measurement": "PBM binding z-score", "setting": "[2]", "result": 0.531}, {"measurement": "PBM binding z-score", "setting": "[3]", "result": 0.832}, {"measurement": "PBM binding z-score", "setting": "[4]", "result": -0.266}, {"measurement": "PBM binding z-score", "setting": "[5]", "result": 0.587}, {"measurement": "PBM binding z-score", "setting": "[6]", "result": 1.33}, {"measurement": "PBM binding z-score", "setting": "[7]", "result": 0.312}, {"measurement": "PBM binding z-score", "setting": "[8]", "result": -0.222}]}, {"sequence": "CATACAGGGTCAGCTACGCCAGAGTAGGGACGGC", "values": [{"measurement": "PBM binding z-score", "setting": "[1]", "result": 2.9}, {"measurement": "PBM binding z-score", "setting": "[2]", "result": 4.44}, {"measurement": "PBM binding z-score", "setting": "[3]", "result": 4.43}, {"measurement": "PBM binding z-score", "setting": "[4]", "result": 1.69}, {"measurement": "PBM binding z-score", "setting": "[5]", "result": 4.11}, {"measurement": "PBM binding z-score", "setting": "[6]", "result": 2.73}, {"measurement": "PBM binding z-score", "setting": "[7]", "result": 0.834}, {"measurement": "PBM binding z-score", "setting": "[8]", "result": 1.09}]}, {"sequence": "GCTTACGTGTCAAAGGTTATAGCATGAATAGAAT", "values": [{"measurement": "PBM binding z-score", "setting": "[1]", "result": 1.28}, {"measurement": "PBM binding z-score", "setting": "[2]", "result": 3.21}, {"measurement": "PBM binding z-score", "setting": "[3]", "result": 1.5}, {"measurement": "PBM binding z-score", "setting": "[4]", "result": 0.885}, {"measurement": "PBM binding z-score", "setting": "[5]", "result": 4.41}, {"measurement": "PBM binding z-score", "setting": "[6]", "result": 1.81}, {"measurement": "PBM binding z-score", "setting": "[7]", "result": -0.725}, {"measurement": "PBM binding z-score", "setting": "[8]", "result": -0.00185}]}, {"sequence": "GTACCAGGGTGAATAGGTCGTTGATGAGTAGGCG", "values": [{"measurement": "PBM binding z-score", "setting": "[1]", "result": 1.54}, {"measurement": "PBM binding z-score", "setting": "[2]", "result": 2.21}, {"measurement": "PBM binding z-score", "setting": "[3]", "result": 0.988}, {"measurement": "PBM binding z-score", "setting": "[4]", "result": -0.386}, {"measurement": "PBM binding z-score", "setting": "[5]", "result": 2}, {"measurement": "PBM binding z-score", "setting": "[6]", "result": 1.21}, {"measurement": "PBM binding z-score", "setting": "[7]", "result": 0.463}, {"measurement": "PBM binding z-score", "setting": "[8]", "result": 0.626}]}, {"sequence": "CGTCAAAGTTCAACTAGGGTAACGTAAAGCACGC", "values": [{"measurement": "PBM binding z-score", "setting": "[1]", "result": 4.3}, {"measurement": "PBM binding z-score", "setting": "[2]", "result": 5.87}, {"measurement": "PBM binding z-score", "setting": "[3]", "result": 6.62}, {"measurement": "PBM binding z-score", "setting": "[4]", "result": 4.69}, {"measurement": "PBM binding z-score", "setting": "[5]", "result": 5.44}, {"measurement": "PBM binding z-score", "setting": "[6]", "result": 5.14}, {"measurement": "PBM binding z-score", "setting": "[7]", "result": 0.583}, {"measurement": "PBM binding z-score", "setting": "[8]", "result": 4.44}]}, {"sequence": "GCGACTGGGGTAAAGCAGGTTACCATAAGGTTGG", "values": [{"measurement": "PBM binding z-score", "setting": "[1]", "result": 0.792}, {"measurement": "PBM binding z-score", "setting": "[2]", "result": 0.464}, {"measurement": "PBM binding z-score", "setting": "[3]", "result": 0.108}, {"measurement": "PBM binding z-score", "setting": "[4]", "result": -0.286}, {"measurement": "PBM binding z-score", "setting": "[5]", "result": 1.03}, {"measurement": "PBM binding z-score", "setting": "[6]", "result": 2.59}, {"measurement": "PBM binding z-score", "setting": "[7]", "result": 0.334}, {"measurement": "PBM binding z-score", "setting": "[8]", "result": -0.11}]}, {"sequence": "ATCGAAAGGGCGACGAGGTGAGTATACACCGTTT", "values": [{"measurement": "PBM binding z-score", "setting": "[1]", "result": 1}, {"measurement": "PBM binding z-score", "setting": "[2]", "result": 1.16}, {"measurement": "PBM binding z-score", "setting": "[3]", "result": 1.28}, {"measurement": "PBM binding z-score", "setting": "[4]", "result": -0.425}, {"measurement": "PBM binding z-score", "setting": "[5]", "result": 0.969}, {"measurement": "PBM binding z-score", "setting": "[6]", "result": 1.99}, {"measurement": "PBM binding z-score", "setting": "[7]", "result": 0.542}, {"measurement": "PBM binding z-score", "setting": "[8]", "result": 0.597}]}, {"sequence": "CATACAGGGGCAGCTAGGCCAGAGTAGGGACGGC", "values": [{"measurement": "PBM binding z-score", "setting": "[1]", "result": 0.473}, {"measurement": "PBM binding z-score", "setting": "[2]", "result": 0.498}, {"measurement": "PBM binding z-score", "setting": "[3]", "result": 1.02}, {"measurement": "PBM binding z-score", "setting": "[4]", "result": -0.381}, {"measurement": "PBM binding z-score", "setting": "[5]", "result": -0.153}, {"measurement": "PBM binding z-score", "setting": "[6]", "result": 0.05}, {"measurement": "PBM binding z-score", "setting": "[7]", "result": -0.63}, {"measurement": "PBM binding z-score", "setting": "[8]", "result": -0.506}]}, {"sequence": "ATCGAAAGGTCGAGGTGAGTAGAGAGAAAGGGAA", "values": [{"measurement": "PBM binding z-score", "setting": "[1]", "result": 2.81}, {"measurement": "PBM binding z-score", "setting": "[2]", "result": 4.37}, {"measurement": "PBM binding z-score", "setting": "[3]", "result": 4.69}, {"measurement": "PBM binding z-score", "setting": "[4]", "result": 0.806}, {"measurement": "PBM binding z-score", "setting": "[5]", "result": 4.41}, {"measurement": "PBM binding z-score", "setting": "[6]", "result": 2.62}, {"measurement": "PBM binding z-score", "setting": "[7]", "result": 0.626}, {"measurement": "PBM binding z-score", "setting": "[8]", "result": 0.405}]}, {"sequence": "GGAACGAGGGCACAGTTGATAGCATCTGTCGACG", "values": [{"measurement": "PBM binding z-score", "setting": "[1]", "result": 0.918}, {"measurement": "PBM binding z-score", "setting": "[2]", "result": 1.28}, {"measurement": "PBM binding z-score", "setting": "[3]", "result": 1.61}, {"measurement": "PBM binding z-score", "setting": "[4]", "result": 1.69}, {"measurement": "PBM binding z-score", "setting": "[5]", "result": 0.922}, {"measurement": "PBM binding z-score", "setting": "[6]", "result": 1.08}, {"measurement": "PBM binding z-score", "setting": "[7]", "result": -0.317}, {"measurement": "PBM binding z-score", "setting": "[8]", "result": 0.774}]}, {"sequence": "ATCTCTAGGTAAAGATAGTTAAGTGAATGCAAAT", "values": [{"measurement": "PBM binding z-score", "setting": "[1]", "result": -0.639}, {"measurement": "PBM binding z-score", "setting": "[2]", "result": 0.108}, {"measurement": "PBM binding z-score", "setting": "[3]", "result": 0.448}, {"measurement": "PBM binding z-score", "setting": "[4]", "result": -0.348}, {"measurement": "PBM binding z-score", "setting": "[5]", "result": -0.199}, {"measurement": "PBM binding z-score", "setting": "[6]", "result": 0.104}, {"measurement": "PBM binding z-score", "setting": "[7]", "result": -0.211}, {"measurement": "PBM binding z-score", "setting": "[8]", "result": -0.177}]}, {"sequence": "GCTGTTAGTTGAAAGGGCAACCGAATGATTCTCG", "values": [{"measurement": "PBM binding z-score", "setting": "[1]", "result": 2.03}, {"measurement": "PBM binding z-score", "setting": "[2]", "result": 1.49}, {"measurement": "PBM binding z-score", "setting": "[3]", "result": 1.43}, {"measurement": "PBM binding z-score", "setting": "[4]", "result": 0.773}, {"measurement": "PBM binding z-score", "setting": "[5]", "result": 1.23}, {"measurement": "PBM binding z-score", "setting": "[6]", "result": 0.729}, {"measurement": "PBM binding z-score", "setting": "[7]", "result": -0.379}, {"measurement": "PBM binding z-score", "setting": "[8]", "result": -0.0381}]}, {"sequence": "TCGAGTAGATTAGTCGGGGCATTCAGCCAACATA", "values": [{"measurement": "PBM binding z-score", "setting": "[1]", "result": -0.464}, {"measurement": "PBM binding z-score", "setting": "[2]", "result": -0.658}, {"measurement": "PBM binding z-score", "setting": "[3]", "result": -0.665}, {"measurement": "PBM binding z-score", "setting": "[4]", "result": 0.38}, {"measurement": "PBM binding z-score", "setting": "[5]", "result": -0.393}, {"measurement": "PBM binding z-score", "setting": "[6]", "result": -0.269}, {"measurement": "PBM binding z-score", "setting": "[7]", "result": -0.485}, {"measurement": "PBM binding z-score", "setting": "[8]", "result": -0.548}]}]}
